Measurements from PubChem BioAssay (EPA / NIEHS).
Calls of active or inactive are those of the source. The calls were made as follows: active = hit-call score of the fitted dose curve at least 0.9, where 1 is the maximum; inactive = score below 0.9.

Assays:
Settings in all cases: mRNA level, 48 h; actives raise or lower the signal
[1] = read-out: sulfotransferase 2A1 (SULT2A1), SULT2A1 (gene 6822); experiment: LTEA_HepaRG_SULT2A1: Life Technologies and Expression Analysis (LTEA) Assay for sulfotransferase 2A1 (SULT2A1) using HepaRG (AID 2283531)
Method in brief: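 Expression change of SULT2A1, by qRT-PCR with three housekeeping-gene normalization, was scored bidirectionally versus DMSO. Cells: differentiated HepaRG, dosed in duplicate for 48 h across 8 points, highest 100 µM, half-log dilution, 0.5% DMSO.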

[2] = read-out: Transforming Growth Factor (TGFA), TGFA (gene 7039); experiment: LTEA_HepaRG_TGFA: Life Technologies and Expression Analysis (LTEA) Assay for Transforming Growth Factor (TGFA) using HepaRG (AID 2283532)
Method in brief: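 Differentiated human HepaRG cells, plated 48 h then switched to serum-free induction medium, were exposed in duplicate for 48 h to 8-point half-log series from 100 uM in 0.5% DMSO. TGFA mRNA measured by qRT-PCR, normalized to ACTB/GAPDH/POLR2A, bidirectional fit versus DMSO.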

[3] = read-out: Transforming Growth Factor (TGFB1), TGFB1 (gene 7040); experiment: LTEA_HepaRG_TGFB1: Life Technologies and Expression Analysis (LTEA) Assay for Transforming Growth Factor (TGFB1) Transporter using HepaRG (AID 2283533)
Method in brief: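 TGFB1 transcript measured by qRT-PCR with normalisation to three housekeeping genes (ACTB, GAPDH, POLR2A); human HepaRG line treated in duplicate for 48 hr with an 8-point series topping at 100 uM, 0.5% DMSO vehicle, bidirectionally fitted.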

TIMP1, TIMP1 (gene 7076) = experiment: LTEA_HepaRG_TIMP1: Life Technologies and Expression Analysis (LTEA) Assay for TIMP1 using HepaRG (AID 2283534)
Method in brief: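 Bidirectional change in TIMP1 transcript versus 0.5% DMSO, measured by TaqMan qRT-PCR with three housekeeping genes for normalization. HepaRG human liver cells dosed 48 h in duplicate, top concentration 100 uM with half-log dilutions.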

[4] = read-out: Tumor necrosis factor receptor 1 (TNFRSF1A), TNFRSF1A (gene 7132); experiment: LTEA_HepaRG_TNFRSF1A: Life Technologies and Expression Analysis (LTEA) Assay for Tumor necrosis factor receptor 1 (TNFRSF1A) using HepaRG (AID 2283535)
Method in brief: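 mRNA measured by qRT-PCR (TaqMan, Fluidigm arrays) against ACTB/GAPDH/POLR2A housekeepers after 48 h chemical exposure of HepaRG cells. Top concentration 100 uM, half-log 8-point series, duplicates; vehicle 0.5% DMSO, both fit directions.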

[5] = read-out: Thyroid Hormone Responsive (THRSP), THRSP (gene 7069); experiment: LTEA_HepaRG_THRSP: Life Technologies and Expression Analysis (LTEA) Assay for Thyroid Hormone Responsive (THRSP) using HepaRG (AID 2283536)
Method in brief: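 Differentiated human HepaRG cells were exposed in duplicate for 48 h in serum-free induction medium to eight concentrations (top 100 uM, half-log steps, 0.5% DMSO). Expression was quantified by TaqMan qRT-PCR, normalized to ACTB, GAPDH and POLR2A, with bidirectional fitting against DMSO.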

[6] = read-out: Cellular tumor antigen p53 (Homo sapiens) (UniProt P04637); experiment: LTEA_HepaRG_TP53: Life Technologies and Expression Analysis (LTEA) Assay for Tumor Protein P53 (TP53) using HepaRG (AID 2283537)
Method in brief: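 HepaRG, 48 h exposure, top 100 uM, half-log 8-point, 0.5% DMSO vehicle, duplicates. Read: TP53 mRNA by TaqMan qRT-PCR, normalised to ACTB/GAPDH/POLR2A; bidirectional fit vs DMSO.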

[7] = read-out: UDP glucuronosyltransferase (UGT1A1), UGT1A1 (gene 54658); experiment: LTEA_HepaRG_UGT1A1: Life Technologies and Expression Analysis (LTEA) Assay for UDP glucuronosyltransferase (UGT1A1) using HepaRG (AID 2283538)
Method in brief: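 Readout is UGT1A1 transcript level by qRT-PCR, normalized to three housekeeping genes, after 48 h chemical treatment of HepaRG cells. Concentrations ran from 100 uM down in half-log steps with 0.5% DMSO, and gain or loss relative to DMSO was fitted.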

[8] = read-out: UDP glucuronosyltransferase (UGT1A6), UGT1A6 (gene 54578); experiment: LTEA_HepaRG_UGT1A6: Life Technologies and Expression Analysis (LTEA) Assay for UDP glucuronosyltransferase (UGT1A6) using HepaRG (AID 2283539)
Method in brief: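 Expression was quantified by TaqMan qRT-PCR on Fluidigm arrays with ACTB/GAPDH/POLR2A normalization and bidirectional fitting against 0.5% DMSO. HepaRG cells (~100,000/well) were treated in duplicate for 48 h at eight half-log concentrations up to 100 uM in serum-free induction medium.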

[9] = read-out: X-box binding protein 1 (XBP1), XBP1 (gene 7494); experiment: LTEA_HepaRG_XBP1: Life Technologies and Expression Analysis (LTEA) Assay for X-box binding protein 1 (XBP1) using HepaRG (AID 2283540)
Method in brief: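 XBP1 transcript by qRT-PCR (housekeeping-normalized: ACTB, GAPDH, POLR2A) after 48 h chemical treatment of HepaRG cells, 8-point half-log series topping at 100 uM, vehicle 0.5% DMSO. Gain and loss of signal fitted relative to DMSO.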

Measured: AC50

Cellular tumor antigen p53 (Homo sapiens), sequence (P04637 whole entry, looked up): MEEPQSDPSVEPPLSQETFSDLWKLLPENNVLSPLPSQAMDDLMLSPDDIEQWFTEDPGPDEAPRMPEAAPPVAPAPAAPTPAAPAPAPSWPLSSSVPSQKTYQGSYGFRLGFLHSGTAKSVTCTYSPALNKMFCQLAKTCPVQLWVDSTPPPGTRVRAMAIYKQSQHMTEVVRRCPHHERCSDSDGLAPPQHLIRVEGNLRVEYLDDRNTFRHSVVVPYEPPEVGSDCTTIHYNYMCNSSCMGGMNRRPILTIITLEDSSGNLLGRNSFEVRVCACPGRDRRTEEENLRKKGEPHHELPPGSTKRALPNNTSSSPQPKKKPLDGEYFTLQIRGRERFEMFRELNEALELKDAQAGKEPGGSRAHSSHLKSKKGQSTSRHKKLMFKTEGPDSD

O=C1C2CC=CCC2C(=O)N1SC(Cl)(Cl)Cl (stereo not given)
inactive: [1] | [2] | [3] | TIMP1, TIMP1 (gene 7076) | [4] | [6] | [7] | [8] | [9]
active: [5] 16.2 µM

CCSC(=O)N1CCCCCC1
inactive: [1] | [2] | [3] | TIMP1, TIMP1 (gene 7076) | [4] | [5] | [6] | [7] | [8] | [9]

CCNC(=O)NC(=O)C(C#N)=NOC
inactive: [1] | [2] | [3] | TIMP1, TIMP1 (gene 7076) | [5] | [7] | [9]
active: [4] 0.27 µM | [8] 0.306 µM

C=C(C)CN(CC)c1c([N+](=O)[O-])cc(C(F)(F)F)cc1[N+](=O)[O-]
active: [7] 50 µM
inactive: [1] | [2] | [3] | TIMP1, TIMP1 (gene 7076) | [5] | [6] | [8] | [9]

CC(C)Nc1nc(Cl)nc(NC(C)C)n1
active: [7] 8.13 µM
inactive: [1] | [2] | [3] | TIMP1, TIMP1 (gene 7076) | [4] | [5] | [6] | [8] | [9]

CCNP(=S)(OC)O/C(C)=C/C(=O)OC(C)C (stereo not given)
inactive: [1] | [2] | [3] | TIMP1, TIMP1 (gene 7076) | [4] | [6] | [8] | [9]
active: [5] 32.6 µM | [7] 9.32 µM

CCCC(=NOCC)C1=C(O)CC(CC(C)SCC)CC1=O (stereo not given)
inactive: [1] | [2] | [3] | TIMP1, TIMP1 (gene 7076) | [4] | [5] | [6] | [8] | [9]
active: [7] 50.2 µM

COCc1cnc(C2=NC(C)(C(C)C)C(=O)N2)c(C(=O)O)c1 (stereo not given)
inactive: [1] | [2] | [3] | TIMP1, TIMP1 (gene 7076) | [4] | [5] | [7] | [8] | [9]

CCN(CC)c1nc(C)cc(OP(=S)(OC)OC)n1
inactive: [1] | [2] | [3] | TIMP1, TIMP1 (gene 7076) | [4] | [5] | [6] | [9]
active: [7] 12.8 µM | [8] 3.58 µM

CC(C)=CC1C(C(=O)OCc2coc(Cc3ccccc3)c2)C1(C)C (stereo not given)
inactive: [1] | [2] | [3] | TIMP1, TIMP1 (gene 7076) | [4] | [5] | [8] | [9]
active: [7] 39.4 µM

CCCCC(O)(Cn1cncn1)c1ccc(Cl)cc1Cl (stereo not given)
active: [1] 76.3 µM | [2] 71.8 µM | [3] 61.2 µM | [5] 9.77 µM | [6] 72.4 µM | [7] 81.4 µM | [8] 73.4 µM
inactive: TIMP1, TIMP1 (gene 7076) | [4] | [9]

Nc1cnn(-c2ccccc2)c(=O)c1Cl
inactive: [1] | [2] | [3] | TIMP1, TIMP1 (gene 7076) | [4] | [5] | [6] | [8] | [9]
active: [7] 50 µM

CCCCOCN(C(=O)CCl)c1c(CC)cccc1CC
inactive: [1] | [2] | [3] | TIMP1, TIMP1 (gene 7076) | [4] | [5] | [6] | [8] | [9]
active: [7] 50 µM

CCN(CC)C(=O)C(C)Oc1cccc2ccccc12 (stereo not given)
active: [7] 12.9 µM | [9] 50 µM
inactive: [1] | [2] | [3] | TIMP1, TIMP1 (gene 7076) | [4] | [5] | [6] | [8]

CS(=O)(=O)c1cc(C(F)(F)F)ccc1C(=O)c1cnoc1C1CC1
inactive: [1] | [2] | [3] | TIMP1, TIMP1 (gene 7076) | [5] | [6] | [7] | [8] | [9]

CC(C)N1C(=O)N(c2ccccc2)CSC1=NC(C)(C)C
inactive: [3] | TIMP1, TIMP1 (gene 7076) | [4] | [5] | [9]
active: [1] 96.5 µM | [2] 79.4 µM | [6] 76.2 µM | [7] 88.8 µM | [8] 85.1 µM

COc1ccc(-c2ccccc2)cc1NNC(=O)OC(C)C
inactive: [1] | [2] | [3] | TIMP1, TIMP1 (gene 7076) | [4] | [5] | [6] | [7] | [8] | [9]
